AmpC det inh: inhibitors of E. coli AmpC beta-lactamase with detergent; P00811; purified AmpC, nitrocefin hydrolysis with detergent; Potency, µM (doses to about 28.7 µM), without a hit: at the highest dose activity change, negative = inhibition; 71,000 tested, 0.09% active; active = well fitted curve in the direction sought with a large enough effect; inconclusive = small, poorly fitted or top-dose-only effect; also: % is scaled to controls: 0 for no effect and ±100 for the full control effect
Target sequence (P00811 whole entry, looked up): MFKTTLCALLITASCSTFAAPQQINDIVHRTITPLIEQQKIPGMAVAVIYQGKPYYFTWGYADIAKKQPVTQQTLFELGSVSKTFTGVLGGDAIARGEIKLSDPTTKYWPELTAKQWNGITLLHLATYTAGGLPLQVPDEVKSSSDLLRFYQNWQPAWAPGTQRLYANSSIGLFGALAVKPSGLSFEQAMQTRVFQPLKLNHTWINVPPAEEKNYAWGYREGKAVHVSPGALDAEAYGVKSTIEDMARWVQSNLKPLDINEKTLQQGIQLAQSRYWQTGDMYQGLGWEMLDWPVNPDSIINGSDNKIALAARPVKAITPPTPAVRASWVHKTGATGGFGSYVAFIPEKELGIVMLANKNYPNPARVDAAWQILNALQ
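E. coli AmpC (5.3 nM) in 20 mM phosphate pH 7.0 with 0.01% Triton X-100, preincubated 15 min RT with compound; nitrocefin (2 uL of 800 uM stock) hydrolysis followed by 480 nm absorbance every 20 s over 4 min.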
AmpC inh no det: inhibitors of E. coli AmpC beta-lactamase without detergent; P00811; AmpC nitrocefin hydrolysis, absorbance 480 nm, no detergent; Potency, µM (highest dose often 28.7 µM), without a hit: at the highest dose activity change, negative = inhibition; 71,000 tested, 1.8% active; also: % of control where 0% means no effect
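Enzyme, pH 7.0 phosphate. Compound titrations were pre-incubated with AmpC for 15 min at room temperature before nitrocefin (stock 800 uM) addition; product formation was recorded at 480 nm every 20 s for 4 min.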
Prx2 Sm inh: inhibitors of Schistosoma mansoni peroxiredoxin 2; 65,000 tested, 0.07% active; S. mansoni Prx2 activity coupled to TGR/GSH (TGR is thioredoxin glutathione reductase), NADPH fluorescence loss, qHTS; Potency, µM
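Purified S. mansoni TGR and Prx2 in pH 7.4 phosphate buffer with EDTA and Tween-20 were preincubated with compounds for 15 min. Further NADPH/GSH was added, then a 2.5 mM H2O2 aliquot initiated turnover, followed kinetically by NADPH fluorescence.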
LT uptake inh: inhibitors of anthrax lethal toxin internalization. 70,000 tested, 0.67% active. Potency, µM (highest dose often 40 µM), for inactives: at the top dose activity change, negative = inhibition, usual class: inhibitors. Cells, anthrax lethal toxin internalization, FRET ratio (460/530); also: % is scaled to controls: 0 for no effect and ±100 for the full control effect; nearly all actives have a fitted effect of over 50% in size
Numbers without * were called inactive; i = inactive; u = inconclusive; x = no result given; [ ] = dose if it differs, or a comment. Rows were chosen to be rich in hits. Some 2.6% of all compounds tested hit in one or more screens of this group. Unless noted, calls follow the shape of the full dose curve. Potency is read from the fitted curve at half-maximal effect.

SMILES	AmpC det inh	AmpC inh no det	Prx2 Sm inh	LT uptake inh
O=C(Nc1ccccc1)Nc1ccc(S(=O)(=O)N2CCCCC2)cc1	-2%	-23%	>57	u
O=C1c2ccccc2C(Nc2cccnc2)N1Cc1ccc2c(c1)OCO2 (stereo not drawn)	13%	3.2µM*[single pt active]	>57	0%
CC[C@H](C)C(=O)O[C@@H]1CCC=C2C=C[C@H](C)[C@@H](CC[C@H]3C[C@@H](O)CC(=O)O3)[C@H]21	-1%	128%	>57	6%
CN(C)CCC[C@@H]1c2ccccc2Oc2ccc(C(F)(F)F)cc21	-3%[5.75 µM]	8%[5.75 µM]	>57	-3%[8 µM]
Cc1cc(NC(=O)c2noc3c2CCc2ccccc2-3)no1	9%	4µM*[single pt active]	>57	-1%
COC(=O)c1cc(-c2ccc(Br)cc2)on1	11%	4µM*[single pt active]	>57	-16%
CCOc1ccc(CN2C(=O)CCC2(C)C(=O)NCc2cccnc2)cc1 (stereo not drawn)	12%	21%	>57	-10%
CCCCNC(=O)CS(=O)Cc1nc(-c2ccc(C)cc2)oc1C (stereo not drawn)	12%	4µM*[single pt active]	>57	-2%
Cc1cc(Nc2ccccc2)nc(-c2ccccc2O)n1	-3%	3%	>57	13µM*
Cc1cc(Cl)ccc1OCC(=O)Nc1ccccc1N1CCOCC1	-3%	8%	>57	16µM*
CCCCCCCC/C=C\CCCCCCCC(=O)NCCc1ccc(O)c(O)c1	-8%	10µM*	>57	u
O=C1C2=C(Nc3ccccc3SC2c2ccco2)c2ccccc21 (stereo not drawn)	7%	0.4µM*	x	u
CC(C)CNC(=O)c1cccc(NC(=O)c2ccc(NC(=O)c3ccco3)cc2)c1	-1%	16µM*[single pt active]	>57	-4%
CC(C)C[C@@H](CC(=O)N[C@@H](CCC(=O)O)CC(=O)O)NC(=O)[C@@H]1CCCC[C@H]1NC(=O)C[C@@H](NC(=O)C[C@H](Cc1c[nH]c2ccccc12)NC(=O)[C@@H]1CNCC[C@H]1N)C(C)C	3%	111%	>57	-9%
COc1ccc(NC(=O)NCCCN2CCCC2=O)cc1	11%	4µM*[single pt active]	>57	-2%
COc1ccc(-c2nc3cnc(OCc4ccccc4)nc3n(CCC#N)c2=O)cc1	0%	-6%	i	u
O=C1OC2(c3ccc(O)cc3Oc3cc(O)ccc32)c2c1c(-c1ccccc1)c(-c1ccccc1)c(-c1ccccc1)c2-c1ccccc1	-5%[5.75 µM]	2.5µM*	>57	u
O=P(O)(OP(=O)(O)c1ccccc1)c1ccccc1 (tested in a mixture with another compound)	0%[5.75 µM]	-4%[5.75 µM]	>57	u
COC(=O)c1ccc(-c2nc(-c3cccs3)no2)cc1	14%	4µM*[single pt active]	>57	-16%
CCOC(=O)Cc1csc(NC(=O)c2c(-c3ccccc3)noc2C)n1	-3%	24%	x	0%
O=C(C1=C(O)C(=O)N(Cc2ccccc2)C1c1ccncc1)c1ccco1 (stereo not drawn)	-2%	0%	>57	1%
O=c1c(-c2ccc(F)cc2)nc2cnc(Nc3ccccc3)nc2n1C[C@H]1CCCO1	-1%	0%	>57	u
CC(=O)Cc1nsc(NC(=O)c2cc(-c3cccc(C(F)(F)F)c3)oc2C)n1	-3%	16µM*[single pt active]	>57	-14%
CC(=O)O[C@H]1CC[C@@]2(C)C(=CC[C@@H]3[C@@H]4CC[C@H](c5cc(C(F)(F)F)n(C(C)=O)n5)[C@]4(C)CC[C@@H]32)C1	-4%[5.75 µM]	-5%[5.75 µM]	>57	-8%[8 µM]
CCCNC(=O)N1N=C(c2ccc(N)cc2)c2cc3c(cc2[C@H]1C)OCO3	0%	65%	>57	u
SMILES	AmpC det inh	AmpC inh no det	Prx2 Sm inh	LT uptake inh
Cc1ccccc1CSc1nnc(C)c(=O)[nH]1	12%	4µM*[single pt active]	>57	-10%
O=C(Nc1cc(Cl)ccc1O)c1cc2n(n1)C(C(F)(F)F)CC(c1ccc3c(c1)OCO3)N2 (stereo not drawn)	-3%	7.9µM*	>57	u
CC(C)CC(C(=O)Nc1oc(-c2ccco2)c(-c2ccco2)c1C#N)N1C(=O)c2ccccc2C1=O (stereo not drawn)	18%	5µM*	>57	u
Cn1c(C(=O)N2CCN(C3CCCCC3)CC2)cc2c(=O)n(C)c3ccccc3c21	13%	4µM*[single pt active]	>57	-6%
Cc1cnc(NC(=O)CCCSc2nc3ccccc3s2)s1	-4%	13µM*	>57	18%
CCCNC(=O)CS(=O)Cc1nc(-c2cccc(OC)c2)oc1C (stereo not drawn)	10%	4µM*[single pt active]	>57	4%
COc1ccc(-c2nc3cnc(N4CCN(C)CC4)nc3n(-c3ccc(OC)cc3)c2=O)cc1	17%	151%	>57	u
